# Test results as given in PubChem BioAssay (Tox21).
# Where “and” joins values, the source holds several entries; their conditions need not be identical. Identical values can stand only once. Results filed as inconclusive are left out. Where a call stands in place of a potency, no number is given. The source holds several records for some structures; these can differ, active in one and inactive in another. Calls of active or inactive are those of the source. Unless noted, calls come from the whole dose curve.
# Columns and labels:
# [1] = Nuclear factor erythroid 2-related factor 2/antioxidant responsive element (Nrf2/ARE) small molecule agonists: qHTS cell viability counter screen in human keratinocytes (AID 1919968; active = well fitted curve in the direction sought with a large enough effect in the repeat runs; an effect the other way counts as inactive or inconclusive; note: nearly all actives have a fitted effect of over 55% in size)
# Method in brief: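 Fluorescence read-out from CellTiter-Fluor after 1 h at 37 C. Wells held HaCaT-derived ARE-luciferase reporter cells (1,500/well) treated 23 h with DMSO-dissolved compounds. Run in the same wells as the luciferase agonist read.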
# [2] = Nuclear factor erythroid 2-related factor 2/antioxidant responsive element (Nrf2/ARE) small molecule agonists: luciferase reporter gene qHTS assay in human keratinocytes (AID 1919969); note: nearly all actives have a fitted effect of over 35% in size; note: potency is the fitted concentration of half-maximal effect
# [3] = target: Gonadotropin-releasing hormone receptor (Homo sapiens) (UniProt P30968); assay: Human gonadotropin-releasing hormone receptor (GnRHR) small molecule agonists, calcium flux assay in GnRHR-HEK293 cells (AID 1920063); note: nearly all actives have a fitted effect of over 35% in size
# Sequence of Gonadotropin-releasing hormone receptor (Homo sapiens) (P30968 whole entry, looked up): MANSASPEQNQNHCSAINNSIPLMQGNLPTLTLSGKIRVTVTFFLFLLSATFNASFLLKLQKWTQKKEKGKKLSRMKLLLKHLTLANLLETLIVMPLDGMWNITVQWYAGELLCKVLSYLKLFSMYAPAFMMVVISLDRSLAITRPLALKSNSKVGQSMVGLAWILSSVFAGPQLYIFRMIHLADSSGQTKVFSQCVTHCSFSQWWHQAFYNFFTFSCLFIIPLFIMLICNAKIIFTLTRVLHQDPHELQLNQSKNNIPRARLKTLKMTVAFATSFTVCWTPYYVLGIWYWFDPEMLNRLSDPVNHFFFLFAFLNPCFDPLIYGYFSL
# Method in brief: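 Calcium-dye fluorescence, Ex/Em=480/540, recorded every 1 sec over 3 min after compound addition to GnRHR-HEK293 cells. Cells had been seeded 18 hours earlier and dye-loaded for 1 hour at 37 C. Fifteen concentrations, triplicates.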
# [4] = target: KiSS-1 receptor (Homo sapiens) (UniProt Q969F8); assay: Human kisspeptin (KISS1R) small molecule agonists, calcium flux assay in KISS1R-HEK293 cells (AID 1920064; active = well fitted curve in the direction sought with a large enough effect in the repeat runs; an effect the other way counts as inactive or inconclusive)
# Sequence of KiSS-1 receptor (Homo sapiens) (Q969F8 whole entry, looked up): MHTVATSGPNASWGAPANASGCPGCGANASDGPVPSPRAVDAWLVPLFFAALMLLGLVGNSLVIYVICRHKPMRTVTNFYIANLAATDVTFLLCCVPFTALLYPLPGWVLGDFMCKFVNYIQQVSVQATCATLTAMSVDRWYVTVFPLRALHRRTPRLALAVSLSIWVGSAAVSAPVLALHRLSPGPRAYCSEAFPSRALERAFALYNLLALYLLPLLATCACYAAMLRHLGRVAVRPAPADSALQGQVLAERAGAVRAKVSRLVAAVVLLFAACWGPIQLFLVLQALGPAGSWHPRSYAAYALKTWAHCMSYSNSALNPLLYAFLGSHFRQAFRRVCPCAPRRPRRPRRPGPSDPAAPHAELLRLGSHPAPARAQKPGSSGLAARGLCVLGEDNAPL
# Method in brief: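 Calcium flux read-out: kinetic fluorescence at Ex/Em=480/540, 1 s intervals over 3 min, after pin-tool compound addition to dye-loaded KISS1R-HEK293 cells. Fifteen concentrations, triplicates.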
# [5] = p53 small molecule agonists, cell-based qHTS assay with human liver microsomes (AID 1963577)
# Method in brief: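 Cells carrying a p53-responsive bla reporter were rested 5 h (37 C, 5% CO2) before compound transfer. Human liver microsomes plus NADPH, 0.5 mg/mL final apiece, supplied metabolism during the 16 h 37 C exposure.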
# [6] = p53 small molecule agonists, cell-based qHTS assay with rat liver microsomes (AID 1963578)
# Method in brief: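 Fluorescence from a beta-lactamase reporter under a p53 response element was measured after cells had been incubated 16 h at 37 C with test compound and rat liver microsomes plus NADPH (0.5 mg/mL final each).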
# [7] = p53 small molecule agonists, cell-based qHTS assay with human liver microsomes: qHTS cell viability counter screen (AID 1963579); note: nearly all actives have a fitted effect of over 45% in size; note: potency is the fitted concentration of half-maximal effect
# Method in brief: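 Seed p53RE-bla cells at 4,000 per well; incubate 5 h at 37 C; add compound, human liver microsomes and NADPH; incubate 16 h at 37 C; add CellTiter-Glo; after 30 min at room temperature, read luminescence.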
# [8] = p53 small molecule agonists, cell-based qHTS assay with rat liver microsomes: qHTS cell viability counter screen (AID 1963580); note: nearly all actives have a fitted effect of over 45% in size
# Method in brief: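 Cytotoxicity counter screen: intracellular ATP read by CellTiter-Glo luminescence in the p53 reporter wells. HCT-116 p53RE-bla cells were treated for 16 h at 37 C alongside rat liver microsomes and NADPH, each 0.5 mg/mL final.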
# [9] = p53 small molecule agonists, cell-based qHTS assay: qHTS cell viability counter screen (AID 1963581); note: nearly all actives have a fitted effect of over 45% in size
# Method in brief: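 Cytotoxicity read-out: ATP-based luminescence (CellTiter-Glo, 30 min RT) measured in the same wells as the p53 reporter assay, HCT-116 p53RE-bla cells, 16 h compound exposure at 37 C.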
# [10] = target: 5-hydroxytryptamine receptor 2A (Homo sapiens) (UniProt P28223); assay: 5-hydroxytryptamine receptor 2A (HTR2A) small molecule antagonists, cell-based qHTS assay (AID 1963586); note: nearly all actives have a fitted effect of over 45% in size
# Sequence of 5-hydroxytryptamine receptor 2A (Homo sapiens) (P28223 whole entry, looked up): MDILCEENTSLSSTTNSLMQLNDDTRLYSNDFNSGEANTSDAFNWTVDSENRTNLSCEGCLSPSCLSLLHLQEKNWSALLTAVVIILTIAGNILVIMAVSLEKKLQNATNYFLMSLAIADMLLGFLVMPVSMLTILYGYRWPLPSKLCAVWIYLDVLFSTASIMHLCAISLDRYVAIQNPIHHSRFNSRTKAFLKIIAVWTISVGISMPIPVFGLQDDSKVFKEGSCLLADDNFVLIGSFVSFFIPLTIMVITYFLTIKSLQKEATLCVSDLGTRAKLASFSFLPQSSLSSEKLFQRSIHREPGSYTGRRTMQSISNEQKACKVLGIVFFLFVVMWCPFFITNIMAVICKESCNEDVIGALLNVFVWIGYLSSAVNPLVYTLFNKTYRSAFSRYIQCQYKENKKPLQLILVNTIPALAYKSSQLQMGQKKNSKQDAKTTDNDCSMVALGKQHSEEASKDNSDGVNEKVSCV
# Method in brief: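 CHO cells stably expressing human HTR2A were plated for 18 h at 37 C, then loaded with calcium dye for 1 h. Compounds were preincubated 5 min at room temperature before DOI (4 nM solution) was added. Kinetic fluorescence was read for 3 min.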
# [11] = target: 5-hydroxytryptamine receptor 2A (Homo sapiens) (UniProt P28223); assay: 5-hydroxytryptamine receptor 2A (HTR2A) small molecule agonists, cell-based qHTS assay (AID 1963587); note: nearly all actives have a fitted effect of over 30% in size
# Method in brief: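 Kinetic calcium-flux fluorescence (2 min, 1 sec intervals) after compound addition in agonist mode. HTR2A-CHO cells were cultured 18 h, then dye-loaded 1 h at 37 C.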
# [12] = target: Muscarinic acetylcholine receptor M1 (Homo sapiens) (UniProt P11229); assay: Cholinergic receptor muscarinic 1 (CHRM1) small molecule antagonists, cell-based qHTS assay (AID 1963588); note: nearly all actives have a fitted effect of over 40% in size
# Sequence of Muscarinic acetylcholine receptor M1 (Homo sapiens) (P11229 whole entry, looked up): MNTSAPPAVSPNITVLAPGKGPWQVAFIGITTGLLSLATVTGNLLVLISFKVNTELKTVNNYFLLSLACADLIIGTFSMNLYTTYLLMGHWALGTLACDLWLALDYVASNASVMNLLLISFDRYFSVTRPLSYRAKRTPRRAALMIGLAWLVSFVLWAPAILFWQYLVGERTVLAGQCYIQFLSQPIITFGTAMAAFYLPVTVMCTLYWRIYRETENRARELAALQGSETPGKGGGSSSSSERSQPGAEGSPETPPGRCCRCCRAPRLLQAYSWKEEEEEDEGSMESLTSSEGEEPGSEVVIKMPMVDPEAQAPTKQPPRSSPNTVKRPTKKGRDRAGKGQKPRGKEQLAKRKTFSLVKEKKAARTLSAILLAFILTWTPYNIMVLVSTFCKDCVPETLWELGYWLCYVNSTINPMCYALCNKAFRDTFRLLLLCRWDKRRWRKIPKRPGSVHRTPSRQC
# Method in brief: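 Compounds were tested at 15 concentrations in three independent runs. Dye-loaded CHRM1-CHO cells were exposed 5 min at room temperature before stimulation by acetylcholine added at 50nM. Intracellular calcium was read kinetically on FDSS for 3 min.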
# [13] = target: Muscarinic acetylcholine receptor M1 (Homo sapiens) (UniProt P11229); assay: Cholinergic receptor muscarinic 1 (CHRM1) small molecule agonists, cell-based qHTS assay (AID 1963589); note: nearly all actives have a fitted effect of over 35% in size
# Method in brief: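 Calcium flux read-out: kinetic fluorescence at 1 sec intervals after pin-tool compound addition to dye-loaded CHRM1-CHO cells (human M1). Agonist mode; 15 concentrations tested in triplicate independent runs.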
# [14] = cAMP Responsive Elements (CRE) small molecule agonists, cell-based qHTS assay (AID 1963590)
# Method in brief: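 Beta-lactamase reporter readout: LiveBLAzer B/G FRET substrate, 2 h at room temperature, added after 3 h compound treatment of CRE-bla HEK 293T cells at 37 C/5% CO2.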
# [15] = target: Beta-2 adrenergic receptor (Homo sapiens) (UniProt P07550); assay: Adrenergic beta2 receptor (ADRB2) small molecule antagonists, cell-based qHTS assay (AID 1963592); note: series mostly up to about 92 µM; nearly all actives have a fitted effect of over 50% in size
# Sequence of Beta-2 adrenergic receptor (Homo sapiens) (P07550 whole entry, looked up): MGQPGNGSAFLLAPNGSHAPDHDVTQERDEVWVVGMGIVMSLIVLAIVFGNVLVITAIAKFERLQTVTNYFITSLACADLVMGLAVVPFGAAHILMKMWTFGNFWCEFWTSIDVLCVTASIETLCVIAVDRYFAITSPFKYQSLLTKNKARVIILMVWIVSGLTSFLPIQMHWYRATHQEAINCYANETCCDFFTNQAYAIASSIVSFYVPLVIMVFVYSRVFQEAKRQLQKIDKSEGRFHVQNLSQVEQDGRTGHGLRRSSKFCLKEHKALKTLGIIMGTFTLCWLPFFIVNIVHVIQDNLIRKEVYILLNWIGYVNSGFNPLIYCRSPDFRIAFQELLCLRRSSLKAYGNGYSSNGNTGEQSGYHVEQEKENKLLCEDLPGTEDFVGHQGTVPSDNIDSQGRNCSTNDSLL
# Method in brief: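 Assay format: CHO-ADRB2 cells, 18-20hr seeding at 37C/5% CO2, then compound plus 1nM isoproterenol agonist mix for 0.5hr RT. Homogeneous time-resolved fluorescence cAMP detection after 1hr, expressed as 665/615 nm ratio.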
# [16] = target: Beta-2 adrenergic receptor (Homo sapiens) (UniProt P07550); assay: Adrenergic beta2 receptor (ADRB2) small molecule agonists, cell-based qHTS assay (AID 1963593);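 note: CHO cells stably overexpressing human ADRB2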
# Method in brief: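 CHO cells stably over-expressing ADRB2 were plated overnight at 37C, then dosed with compounds plus a stimulation mix containing 100uM IBMX and 25uM Ro-20-1724 for 0.5hr at room temperature. cAMP was measured by HTRF competition, 1hr.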
# [17] = target: D(2) dopamine receptor (Homo sapiens) (UniProt P14416); assay: Dopamine D2 receptor (DRD2) small molecule agonists, cell-based qHTS assay (AID 1963594); note: nearly all actives have a fitted effect of over 35% in size
# Sequence of D(2) dopamine receptor (Homo sapiens) (P14416 whole entry, looked up): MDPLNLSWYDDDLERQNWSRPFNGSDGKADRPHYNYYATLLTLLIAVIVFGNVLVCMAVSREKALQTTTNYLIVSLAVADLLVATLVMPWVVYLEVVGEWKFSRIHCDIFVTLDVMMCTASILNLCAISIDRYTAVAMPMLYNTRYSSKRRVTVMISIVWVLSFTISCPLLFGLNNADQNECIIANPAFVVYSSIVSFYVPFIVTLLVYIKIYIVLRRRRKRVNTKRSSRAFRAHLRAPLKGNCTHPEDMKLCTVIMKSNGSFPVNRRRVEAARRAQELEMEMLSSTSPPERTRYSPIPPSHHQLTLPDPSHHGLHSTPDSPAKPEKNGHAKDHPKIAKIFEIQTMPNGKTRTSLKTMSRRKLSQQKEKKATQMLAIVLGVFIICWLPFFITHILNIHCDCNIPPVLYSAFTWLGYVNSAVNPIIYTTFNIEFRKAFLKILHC
# Method in brief: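 cAMP accumulation in DRD2-HEK293 cells measured by HTRF after 1 h detection; compounds added 10 min before NKH477 (200nM […]) forskolin-analogue stimulation, 30 min at room temperature, with Ro20-1724 present at 0.1 mM final.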
# [18] = target: D(2) dopamine receptor (Homo sapiens) (UniProt P14416); assay: Dopamine D2 receptor (DRD2) small molecule antagonists, cell-based qHTS assay (AID 1963595; active = well fitted inhibition curve with a large enough effect in the signal ratio in the repeat runs, with a control signal flat; the % refers to the signal ratio)
# Method in brief: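 HEK293 cells stably expressing DRD2, preincubated with 0.1 mM Ro20-1724 and compounds 10 min, were stimulated with 200 nM NKH477 plus 12 nM quinpirole for 30 min at room temperature; cAMP measured by HTRF (665/620 nm).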
# [19] = cAMP Responsive Elements (CRE) small molecule antagonists, cell-based qHTS assay (AID 1963591; active = well fitted inhibition curve with a large enough effect in the signal ratio in the repeat runs, not every such curve was filed as active; the % refers to the signal ratio)
# Method in brief: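 HEK293T CRE-bla; 18 h preincubation; compound pin-transfer; NKH477 0.25 uM final, 3 h, 37 C; LiveBLAzer FRET substrate 2 h RT.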
# [20] = G protein-coupled receptor (GPCR) small molecule agonists, calcium flux assay: HEK293 wild type cell line counter screen (AID 1920065)
# Method in brief: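 Agonist mode; 18 h seeding at 37 C, 1 h dye load at 37 C; compounds pinned from DMSO, ATP as positive control; kinetic fluorescence 480/540 nm, 3 min, 1 s reads; 15 concentrations, triplicate.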
Structure (SMILES),Potency [1],Potency [2],Potency [3],Potency [4],Potency [5],Potency [6],Potency [7],Potency [8],Potency [9],Potency [10],Potency [11],Potency [12],Potency [13],Potency [14],Potency [15],Potency [16],Potency [17],Potency [18],Potency [19],Potency [20]
COC(=O)C1CCC(C(=O)OC)CC1 (configuration not stated),inactive,inactive,inactive,inactive,inactive,inactive,inactive,inactive,inactive,inactive,inactive,inactive,inactive,inactive,inactive,inactive,inactive,inactive,–,–
CC1(C)NC(=O)NC1=O,inactive,inactive,inactive,inactive,inactive,inactive,inactive,inactive,inactive,inactive,inactive,–,inactive,inactive,inactive,inactive,inactive,inactive,inactive,–
C=C1C2CCC(C2)C1(C)C (configuration not stated),inactive,inactive,inactive,–,inactive,inactive,inactive,inactive,inactive,inactive,inactive,inactive,inactive,inactive,inactive,–,inactive,inactive,inactive,inactive
OC[C@H]1O[C@@H](Oc2ccc(O)cc2)[C@H](O)[C@@H](O)[C@@H]1O,inactive,inactive,inactive,inactive,inactive,inactive,inactive,inactive,inactive,inactive,inactive,inactive,inactive,inactive,–,–,inactive,–,inactive,–
CC(C)Cc1ccccc1,inactive,inactive,inactive,inactive,inactive,inactive,inactive,inactive,–,inactive,inactive,inactive,inactive,inactive,inactive,–,inactive,inactive,inactive,–
CC(=O)Oc1ccccc1C(=O)O,inactive,inactive,inactive,–,inactive,inactive,inactive,inactive,inactive,–,–,–,–,inactive,inactive,inactive,inactive,inactive,inactive,inactive
O=c1cc[nH]c(=S)[nH]1,inactive,inactive,inactive,inactive,inactive,inactive,inactive and 793 nM (active),inactive,inactive,inactive,inactive,inactive,inactive,inactive,inactive,–,inactive,inactive,inactive,–
CCCCC(CC)COC(=O)c1ccc(N(C)C)cc1 (configuration not stated),inactive,30.8 µM (active) and 54.5 µM (active) and inactive,inactive,inactive,inactive,inactive,inactive,inactive,inactive,inactive,inactive,inactive,inactive,inactive,inactive,–,inactive,inactive,–,–
CCC1(c2ccccc2)C(=O)NCNC1=O,inactive,inactive,inactive,inactive,inactive,inactive,inactive,inactive,inactive,–,–,–,–,inactive,inactive,–,inactive,–,inactive,–
OC(CCl)CCl,inactive,inactive,inactive,inactive,inactive,–,inactive,inactive,inactive,inactive,inactive,–,inactive,inactive,inactive,–,inactive,inactive,inactive,–
O=CCc1ccccc1,inactive,inactive,inactive,–,inactive,inactive,inactive,inactive,inactive,inactive,inactive,inactive,inactive,inactive,–,inactive,inactive,inactive,inactive,inactive
C=C(C#N)C(=O)OCC,inactive,inactive and 68.6 µM (active),inactive,inactive,inactive,inactive,inactive,inactive,inactive,inactive,inactive,inactive,inactive,inactive,inactive,inactive,inactive,inactive,inactive,–
C=CCc1ccc(OC)c(OC)c1,inactive,inactive,inactive,–,inactive,inactive,inactive,inactive,inactive,inactive,inactive,inactive,inactive,inactive,inactive,–,inactive,inactive,inactive,inactive
C=C(C)C(=O)O,inactive,inactive,inactive,inactive,inactive,inactive,inactive,inactive,inactive,–,inactive,inactive,inactive,inactive,inactive,inactive,inactive,–,inactive,–
Cc1cc(C)c(O)c(C)c1,inactive,inactive,inactive,inactive,inactive,inactive,inactive,inactive,–,inactive,inactive,inactive,inactive,inactive,inactive,inactive,inactive,–,inactive,–
O=C(C1CCCCC1)N1CC(=O)N2CCc3ccccc3C2C1 (configuration not stated),inactive,inactive,inactive,inactive,–,–,–,–,–,–,–,–,–,–,–,–,inactive,inactive,–,inactive
